Article PMC5540273 (PLoS ONE, 2017)

The molecules below were run on T1, MST3. Settings: concentration: 1 μM,replicates: in singlicate; n = 1.
T1 construct: gene STK24
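Also: KINOMEscan kinase panel screen.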

Question: For `O=C(Nc1cccc(Oc2ccc3nccn3n2)c1)Nc1cccc(C(F)(F)F)c1`, which “%Inh” value is on record?
Answer: 0%

Question: `CN(c1ccccc1CNc1nc(Nc2ccc3c(c2)CC(=O)N3)ncc1C(F)(F)F)S(C)(=O)=O` was tested. Which “%Inh” value did it give?
Answer: 30%

Question: How did the “%Inh” value turn out when `NC(=O)c1ccc(-c2cc3ncnc(SCC(=O)O)c3s2)cc1` was run?
Answer: 0%

Question: `Cn1ccc2ncnc(Oc3ccc(NC(=O)Nc4cc(C(C)(C)C)on4)c(Cl)c3)c21` was tested. Which “%Inh” value did it give?
Answer: 6%

Question: For `COC(=O)Nc1nc2cc(Oc3ccc(NC(=O)Nc4cc(C(F)(F)F)ccc4Cl)cc3)ccc2[nH]1.Cl` [GW697465], which “%Inh” value is on record?
Answer: 0%

Question: Which “%Inh” value does the source give for `COc1cc2c(Nc3ccc(NC(=O)c4ccccc4)cc3)ncnc2cc1OCCCN1CCOCC1` [GSK301329] here?
Answer: 0%

Question: How did the “%Inh” value turn out when `C[C@@H]1CNc2c(sc3ccc4nc(-c5ccc(O)cc5)ccc4c23)C(=O)N1` was run?
Answer: 25%

Question: How did the “%Inh” value turn out when `CN(c1cccc(CNc2nc(Nc3ccc4c(c3)CC(=O)N4)ncc2C(F)(F)F)c1)S(C)(=O)=O` was run?
Answer: 16%

Question: For `O=C(Nc1ccc(Oc2ccc3nc(NC(=O)C4CC4)cn3n2)c(F)c1)c1cccn(-c2ccccc2)c1=O`, which “%Inh” value is on record?
Answer: 0%

Question: For `Nc1nccc(-c2ccc3c(N)n[nH]c3c2)n1` [GSK1034945], which “%Inh” value is on record?
Answer: 0%

Question: How did the “%Inh” value turn out when `CNC(=O)c1ccccc1Nc1nc(Nc2cccc(CS(C)(=O)=O)c2)ncc1C.O=CO` [GSK1520489] was run?
Answer: 34%

Question: For `C[C@@H](Oc1cc(-n2cnc3cc(-c4ccncc4)ccc32)sc1C(N)=O)c1ccccc1Cl` [GSK479719], which “%Inh” value is on record?
Answer: 0%

Question: With `N#Cc1cccc(C(=O)NC2CCN(c3ccnc(Nc4ccc(F)cc4)n3)C2)c1` (centres unmarked) [GSK1379708] as the molecule, how does the “%Inh” value read?
Answer: 0%

Question: For `FC(F)(F)c1cc(Br)cc(Nc2nccc(-c3cnn4ncccc34)n2)c1` [GW810578], which “%Inh” value is on record?
Answer: 0%

Question: For `NC(=O)Nc1sc(-c2ccc(F)cc2)cc1C(N)=O` [GW789449], which “%Inh” value is on record?
Answer: 21%

Question: With `CC(=O)Nc1ccc(-c2cc3ncnc(SCC(=O)O)c3s2)cc1` as the molecule, how does the “%Inh” value read?
Answer: 24%

Question: Which “%Inh” value does the source give for `Cc1cccc2c(-c3ccncc3)c(-c3ccc(F)cc3)nn12.Cl` [GW461487] here?
Answer: 16%

Question: For `O=C1NCCc2[nH]c(-c3ccncc3)cc21`, which “%Inh” value is on record?
Answer: 23%

Question: With `CCn1c(-c2nonc2N)nc2cncc(CNC3CCNCC3)c21.Cl` [SB-747651] as the molecule, how does the “%Inh” value read?
Answer: 0%

Question: `O=c1[nH]cc(-c2ccc(O)cc2)c2sc(-c3ccncc3)cc12` [GSK1033723] was tested. Which “%Inh” value did it give?
Answer: 6%

Question: `CCNCC(Cc1ccccc1)NC(=O)c1cc(Br)c(-c2ccnc3[nH]ccc23)s1.Cl.Cl` (centres unmarked) [GSK1383280] was tested. Which “%Inh” value did it give?
Answer: 1%

Question: How did the “%Inh” value turn out when `O=C(Nc1ccccc1)c1cccc(Oc2ccc3nccn3n2)c1` was run?
Answer: 37%

Question: For `Cl.c1ccc(Oc2ccc(Nc3ccnc4cc(-c5ccc(CN6CCNCC6)o5)ccc34)cc2)nc1` [GW567142], which “%Inh” value is on record?
Answer: 8%

Question: `Cl.Nc1n[nH]c2cc(-c3ccccn3)ccc12` [GSK2189892] was tested. Which “%Inh” value did it give?
Answer: 0%

Question: How did the “%Inh” value turn out when `COc1ccc(Nc2nccc(N3CCC(NC(=O)c4cccc(C#N)c4)C3)n2)cc1` (centres unmarked) [GSK1379730] was run?
Answer: 0%

Question: `CC(C(=O)NC1CCN(c2ccnc(Nc3ccc(F)cc3)n2)C1)c1ccc(Cl)cc1` (centres unmarked) [GSK1379713] was tested. Which “%Inh” value did it give?
Answer: 0%

Question: How did the “%Inh” value turn out when `c1ccc(Oc2ccc(Nc3ccnc4ccc(-c5ccccn5)cc34)cc2)cc1` [GW407034] was run?
Answer: 4%

Question: For `CS(=O)(=O)c1cccc(CNc2nc(Nc3ccc4c(c3)[C@@H]3C[C@@H]4CNC3=O)ncc2C(F)(F)F)c1`, which “%Inh” value is on record?
Answer: 15%

Question: How did the “%Inh” value turn out when `COc1cccc(OC)c1C(=O)Nc1cccc(-c2nn3ccccc3c2-c2ccnc(Nc3cccc(F)c3)n2)c1` [GSK361065] was run?
Answer: 7%

Question: `COC(=O)c1cccc(NC(=O)NC2CCN(c3ccnc(Nc4cc(OC)c(OC)c(OC)c4)n3)C2)c1` (centres unmarked) [GSK1379767] was tested. Which “%Inh” value did it give?
Answer: 0%

Question: `CC(C)c1nc(-c2cccc(NS(=O)(=O)c3ccccc3)c2)c(-c2ccnc(Nc3ccc4c(c3)CN(C)CC4)n2)s1` [GSK1649598] was tested. Which “%Inh” value did it give?
Answer: 82%

Question: Which “%Inh” value does the source give for `C[C@@H]1CCN(C(=O)N2CCCC2)C[C@@H]1N(C)c1ncnc2[nH]ccc12` here?
Answer: 25%

Question: Which “%Inh” value does the source give for `CSc1nccc(-c2c(-c3ccc(F)cc3)ncn2CCCN2CCOCC2)n1.Cl` [SB-217146] here?
Answer: 6%

Question: `COc1cc2nccc(Nc3ccc(Oc4ccccc4)cc3)c2cc1OC.Cl` [GI261656] was tested. Which “%Inh” value did it give?
Answer: 0%

Question: `Cc1ccc(Nc2ccnc(Nc3ccc4c(c3)CS(=O)(=O)C4)n2)cc1O.Cl` [GW579362] was tested. Which “%Inh” value did it give?
Answer: 29%

Question: For `Cc1nnc(-c2ccc3occ(-c4ccc(S(C)=O)cc4)c3n2)o1` (centres unmarked), which “%Inh” value is on record?
Answer: 0%

Question: Which “%Inh” value does the source give for `O=C(NOCC1CC1)c1cc(Br)c(F)c(F)c1Nc1ccc(I)cc1Cl` here?
Answer: 18%

What follows are molecules tested on MST4. Settings: concentration: 1 μM,replicates: in singlicate; n = 1.

Question: For `O=C(Nc1cccc(Oc2ccc3nccn3n2)c1)Nc1cccc(C(F)(F)F)c1`, which “%Inh” value is on record?
Answer: 0%

Question: For `CN(c1ccccc1CNc1nc(Nc2ccc3c(c2)CC(=O)N3)ncc1C(F)(F)F)S(C)(=O)=O`, which “%Inh” value is on record?
Answer: 77%

Question: With `NC(=O)c1ccc(-c2cc3ncnc(SCC(=O)O)c3s2)cc1` as the molecule, how does the “%Inh” value read?
Answer: 0%

Question: With `Cn1ccc2ncnc(Oc3ccc(NC(=O)Nc4cc(C(C)(C)C)on4)c(Cl)c3)c21` as the molecule, how does the “%Inh” value read?
Answer: 0%

Question: Which “%Inh” value does the source give for `COC(=O)Nc1nc2cc(Oc3ccc(NC(=O)Nc4cc(C(F)(F)F)ccc4Cl)cc3)ccc2[nH]1.Cl` [GW697465] here?
Answer: 0%

Question: For `COc1cc2c(Nc3ccc(NC(=O)c4ccccc4)cc3)ncnc2cc1OCCCN1CCOCC1` [GSK301329], which “%Inh” value is on record?
Answer: 10%

Question: With `C[C@@H]1CNc2c(sc3ccc4nc(-c5ccc(O)cc5)ccc4c23)C(=O)N1` as the molecule, how does the “%Inh” value read?
Answer: 0%

Question: How did the “%Inh” value turn out when `CN(c1cccc(CNc2nc(Nc3ccc4c(c3)CC(=O)N4)ncc2C(F)(F)F)c1)S(C)(=O)=O` was run?
Answer: 2%

Question: `O=C(Nc1ccc(Oc2ccc3nc(NC(=O)C4CC4)cn3n2)c(F)c1)c1cccn(-c2ccccc2)c1=O` was tested. Which “%Inh” value did it give?
Answer: 0%

Question: How did the “%Inh” value turn out when `Nc1nccc(-c2ccc3c(N)n[nH]c3c2)n1` [GSK1034945] was run?
Answer: 0%

Question: `CNC(=O)c1ccccc1Nc1nc(Nc2cccc(CS(C)(=O)=O)c2)ncc1C.O=CO` [GSK1520489] was tested. Which “%Inh” value did it give?
Answer: 54%

Question: For `C[C@@H](Oc1cc(-n2cnc3cc(-c4ccncc4)ccc32)sc1C(N)=O)c1ccccc1Cl` [GSK479719], which “%Inh” value is on record?
Answer: 0%

Question: How did the “%Inh” value turn out when `N#Cc1cccc(C(=O)NC2CCN(c3ccnc(Nc4ccc(F)cc4)n3)C2)c1` (centres unmarked) [GSK1379708] was run?
Answer: 0%

Question: With `FC(F)(F)c1cc(Br)cc(Nc2nccc(-c3cnn4ncccc34)n2)c1` [GW810578] as the molecule, how does the “%Inh” value read?
Answer: 17%

Question: Which “%Inh” value does the source give for `NC(=O)Nc1sc(-c2ccc(F)cc2)cc1C(N)=O` [GW789449] here?
Answer: 25%

Question: With `CC(=O)Nc1ccc(-c2cc3ncnc(SCC(=O)O)c3s2)cc1` as the molecule, how does the “%Inh” value read?
Answer: 2%

Question: `Cc1cccc2c(-c3ccncc3)c(-c3ccc(F)cc3)nn12.Cl` [GW461487] was tested. Which “%Inh” value did it give?
Answer: 0%

Question: How did the “%Inh” value turn out when `O=C1NCCc2[nH]c(-c3ccncc3)cc21` was run?
Answer: 0%

Question: With `CCn1c(-c2nonc2N)nc2cncc(CNC3CCNCC3)c21.Cl` [SB-747651] as the molecule, how does the “%Inh” value read?
Answer: 0%

Question: `O=c1[nH]cc(-c2ccc(O)cc2)c2sc(-c3ccncc3)cc12` [GSK1033723] was tested. Which “%Inh” value did it give?
Answer: 0%

Question: For `CCNCC(Cc1ccccc1)NC(=O)c1cc(Br)c(-c2ccnc3[nH]ccc23)s1.Cl.Cl` (centres unmarked) [GSK1383280], which “%Inh” value is on record?
Answer: 26%

Question: With `O=C(Nc1ccccc1)c1cccc(Oc2ccc3nccn3n2)c1` as the molecule, how does the “%Inh” value read?
Answer: 0%

Question: For `Cl.c1ccc(Oc2ccc(Nc3ccnc4cc(-c5ccc(CN6CCNCC6)o5)ccc34)cc2)nc1` [GW567142], which “%Inh” value is on record?
Answer: 0%

Question: With `Cl.Nc1n[nH]c2cc(-c3ccccn3)ccc12` [GSK2189892] as the molecule, how does the “%Inh” value read?
Answer: 0%

Question: With `COc1ccc(Nc2nccc(N3CCC(NC(=O)c4cccc(C#N)c4)C3)n2)cc1` (centres unmarked) [GSK1379730] as the molecule, how does the “%Inh” value read?
Answer: 0%

Question: How did the “%Inh” value turn out when `CC(C(=O)NC1CCN(c2ccnc(Nc3ccc(F)cc3)n2)C1)c1ccc(Cl)cc1` (centres unmarked) [GSK1379713] was run?
Answer: 0%

Question: How did the “%Inh” value turn out when `c1ccc(Oc2ccc(Nc3ccnc4ccc(-c5ccccn5)cc34)cc2)cc1` [GW407034] was run?
Answer: 0%

Question: `CS(=O)(=O)c1cccc(CNc2nc(Nc3ccc4c(c3)[C@@H]3C[C@@H]4CNC3=O)ncc2C(F)(F)F)c1` was tested. Which “%Inh” value did it give?
Answer: 0%

Question: How did the “%Inh” value turn out when `COc1cccc(OC)c1C(=O)Nc1cccc(-c2nn3ccccc3c2-c2ccnc(Nc3cccc(F)c3)n2)c1` [GSK361065] was run?
Answer: 0%

Question: With `COC(=O)c1cccc(NC(=O)NC2CCN(c3ccnc(Nc4cc(OC)c(OC)c(OC)c4)n3)C2)c1` (centres unmarked) [GSK1379767] as the molecule, how does the “%Inh” value read?
Answer: 0%

Question: With `CC(C)c1nc(-c2cccc(NS(=O)(=O)c3ccccc3)c2)c(-c2ccnc(Nc3ccc4c(c3)CN(C)CC4)n2)s1` [GSK1649598] as the molecule, how does the “%Inh” value read?
Answer: 82%

Question: `C[C@@H]1CCN(C(=O)N2CCCC2)C[C@@H]1N(C)c1ncnc2[nH]ccc12` was tested. Which “%Inh” value did it give?
Answer: 0%

Question: `CSc1nccc(-c2c(-c3ccc(F)cc3)ncn2CCCN2CCOCC2)n1.Cl` [SB-217146] was tested. Which “%Inh” value did it give?
Answer: 0%

Question: With `COc1cc2nccc(Nc3ccc(Oc4ccccc4)cc3)c2cc1OC.Cl` [GI261656] as the molecule, how does the “%Inh” value read?
Answer: 0%

Question: For `Cc1ccc(Nc2ccnc(Nc3ccc4c(c3)CS(=O)(=O)C4)n2)cc1O.Cl` [GW579362], which “%Inh” value is on record?
Answer: 25%

Question: With `Cc1nnc(-c2ccc3occ(-c4ccc(S(C)=O)cc4)c3n2)o1` (centres unmarked) as the molecule, how does the “%Inh” value read?
Answer: 0%

Question: How did the “%Inh” value turn out when `O=C(NOCC1CC1)c1cc(Br)c(F)c(F)c1Nc1ccc(I)cc1Cl` was run?
Answer: 0%
